This passage reports AC50 and outcome results from PubChem BioAssay AID2284363 (EPA ToxCast).

What is called AC50 is the midpoint of the concentration-response curve, whichever way the signal moves.

The assay deals with Nuclear factor erythroid 2-related factor 2 (Homo sapiens) (UniProt Q16236). Briefly: ERF_US_NR_hNFE2L2: Eurofins (ERF) Cell Based Nuclear Translocation LeadHunter Assay for human Transcription Factor Keap1-Nrf2 Agonism. The protocol: ERF_US_NR_hNFE2L2 is a cell-based, single-readout assay that uses extracted gene-proteins in a cell-line assay. Measurements were taken 6 hours after chemical dosing in a 384-well plate. See Keap1-Nrf2 Human Transcription Factor Cell Based Agonist Nuclear Translocation Assay, DiscoverX.ERF_US_NR_hNFE2L2 is an assay component calculated from the ERF_US_NR_hNFE2L2 assay. It is designed to measure protein fragment complementation using a type of binding reporter as detected by chemiluminescence with fluorimetry technology.Data from the assay component ERF_US_NR_hNFE2L2 was analyzed at the assay endpoint, ERF_US_NR_hNFE2L2, in the positive analysis fitting direction relative to DMSO as the negative control and baseline of activity. Using a type of binding reporter, gain-of-signal activity can be used to understand changes in binding as they relate to gene NFE2L2. To generalize the intended target to other relatable targets, this assay endpoint is annotated to the dna binding intended target family, where the subfamily is basic leucine zipper.
Cells were seeded in a total volume of 20 uL into white walled, 384-well microplates and incubated at 37C overnight prior to testing.For agonist determination, cells were incubated with sample to induce response. […] The results are expressed as a percent efficacy relative to the maximum response of the control ligand.

The source made the active and inactive calls. The calls were made as follows: active = hit-call score of the fitted dose curve at least 0.9, where 1 is the maximum; inactive = score below 0.9.

Nuclear factor erythroid 2-related factor 2 (Homo sapiens), sequence (Q16236 whole entry, looked up, the tested form may be a part): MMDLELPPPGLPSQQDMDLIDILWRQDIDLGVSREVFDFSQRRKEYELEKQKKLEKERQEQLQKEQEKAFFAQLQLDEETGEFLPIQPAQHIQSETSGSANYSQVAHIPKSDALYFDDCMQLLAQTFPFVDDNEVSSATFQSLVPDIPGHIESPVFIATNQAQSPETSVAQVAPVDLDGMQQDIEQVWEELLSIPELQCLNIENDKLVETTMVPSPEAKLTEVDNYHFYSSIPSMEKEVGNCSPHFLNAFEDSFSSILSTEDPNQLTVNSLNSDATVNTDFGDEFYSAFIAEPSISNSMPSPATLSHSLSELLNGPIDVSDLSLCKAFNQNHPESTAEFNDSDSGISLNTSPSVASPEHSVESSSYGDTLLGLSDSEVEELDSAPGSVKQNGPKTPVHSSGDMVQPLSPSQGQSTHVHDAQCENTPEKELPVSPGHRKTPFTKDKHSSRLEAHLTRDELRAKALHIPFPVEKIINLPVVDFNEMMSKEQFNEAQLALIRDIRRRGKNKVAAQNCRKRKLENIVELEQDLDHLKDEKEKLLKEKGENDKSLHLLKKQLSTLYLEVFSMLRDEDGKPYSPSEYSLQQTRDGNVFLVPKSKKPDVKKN

As for `CC(C)(C)c1cc(O)ccc1O`, the AC50 is 12.2 µM (active).

For `CCNS(=O)(=O)C(F)(F)C(F)(F)C(F)(F)C(F)(F)C(F)(F)C(F)(F)C(F)(F)C(F)(F)F`, the outcome was inactive.
